In PubChem BioAssay (NCATS):
Records with an inconclusive call do not appear. Active and inactive are the calls of the source. Unless noted, the call rests on the fitted dose curve; in most records, active means well fitted curve in the direction sought with a large enough effect; inconclusive means small, poorly fitted or top-dose-only effect, or another doubt; inactive means no such curve, though single readings can be large; an effect the other way counts as inactive or inconclusive.

Columns and labels:
[1] = AP1 Signaling Pathway (AID 357; active means well fitted curve in either direction with a large enough effect, not every such curve was filed as active;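 further: ME-180 reporter cells stimulated with EGF at its EC50 level; on the % scale 0 is the no-effect control and ±100 the full control effect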); details: ME-180 AP-1-bla reporter, EGF-induced, beta-lactamase ratio, 5 h; at 7.69 µM (top of the series) unless noted
Outline: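 Read-out was the 460nm/530nm emission ratio (excitation 405nm) after CCF4 loading for 2.5 hours at room temperature. Cells carried an AP-1-driven beta-lactamase reporter, were stimulated with EC50 EGF plus compound for 5 hours, and AC50 values came from titrations.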

[2] = molecular target: Cytochrome P450 1A2 (Homo sapiens) (UniProt P05177); assay: p450-cyp1a2 (AID 410; calls by dose curve; further: potency means the concentration at half of the fitted maximal effect;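 on activity change, negative = inhibition: -100% = full effect of reference inhibitor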)
Sequence of Cytochrome P450 1A2 (Homo sapiens) (P05177 whole entry, looked up): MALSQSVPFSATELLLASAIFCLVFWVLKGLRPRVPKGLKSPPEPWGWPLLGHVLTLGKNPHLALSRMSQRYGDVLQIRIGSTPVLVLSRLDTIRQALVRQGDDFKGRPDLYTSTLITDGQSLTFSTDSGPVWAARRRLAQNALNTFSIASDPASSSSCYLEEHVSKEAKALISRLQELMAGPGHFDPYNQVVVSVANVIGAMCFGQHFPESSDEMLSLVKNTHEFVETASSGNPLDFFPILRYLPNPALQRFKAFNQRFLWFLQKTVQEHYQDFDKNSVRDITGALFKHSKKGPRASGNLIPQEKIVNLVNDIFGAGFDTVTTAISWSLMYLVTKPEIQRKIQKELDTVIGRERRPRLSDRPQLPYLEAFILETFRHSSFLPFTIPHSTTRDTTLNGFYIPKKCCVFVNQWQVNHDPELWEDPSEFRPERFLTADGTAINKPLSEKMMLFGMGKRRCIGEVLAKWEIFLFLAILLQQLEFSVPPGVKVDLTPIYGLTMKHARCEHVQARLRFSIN
Outline: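 Human CYP1A2 (20nM) demethylated Luciferin-ME at its Km (100uM) in 100mM KPO4. After 10 min compound preincubation, NADPH regeneration ran the reaction 60 min at room temperature. Luciferin was read by luminescence, normalized to 57 uM furafylline.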

[3] = NFAT Signaling Pathway (AID 444; active means well fitted curve in either direction with a large enough effect, not every such curve was filed as active;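 further: carbachol stimulus at about its EC50 of 1 µM final; on the % scale 0 is the no-effect control and ±100 the full control effect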); details: Jurkat NFAT-bla M1, carbachol, beta-lactamase ratio, 5 h; at 7.69 µM (top of the series) unless noted
Outline: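 Jurkat cells carrying an NFAT-driven β-lactamase reporter and co-transfected muscarinic M1 receptor were treated with compound plus carbachol (1 uM final, an EC50 level) for 5 h at 37 °C. CCF4 loading followed for 1 h at RT; 460/530 nm ratio gave %activity.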

[4] = Stat Signaling Pathway (AID 446; active means well fitted curve in either direction with a large enough effect, not every such curve was filed as active;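 further: ME-180 cervical cancer cells given 40 pM IL-6 alongside compound; SIE-controlled beta-lactamase reporter measured as 460/530 nm FRET emission ratio; on the % scale 0 is the no-effect control and ±100 the full control effect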); details: ME-180 (cervical carcinoma) SIE beta-lactamase reporter, IL-6 stimulated, 5 h; at 7.69 µM (top of the series) unless noted
Outline: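 IL-6/STAT signaling read in ME-180 cells via an SIE beta-lactamase reporter. Stimulus was 40 pM IL-6 (its AC50) for 5 hrs, so both activation and inhibition register.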

[5] = molecular target: Glucocorticoid receptor (Homo sapiens) (UniProt P04150); assay: GR-GFP Redistribution (AID 450;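 active means compounds whose dose series gives a full or clear partial fitted curve of increased nuclear translocation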; further: potency means the concentration at half of the fitted maximal effect); details: U2OS GR-GFP nuclear translocation, laser cytometry, 2 h
Sequence of Glucocorticoid receptor (Homo sapiens) (P04150 whole entry, looked up, the tested form may be a part): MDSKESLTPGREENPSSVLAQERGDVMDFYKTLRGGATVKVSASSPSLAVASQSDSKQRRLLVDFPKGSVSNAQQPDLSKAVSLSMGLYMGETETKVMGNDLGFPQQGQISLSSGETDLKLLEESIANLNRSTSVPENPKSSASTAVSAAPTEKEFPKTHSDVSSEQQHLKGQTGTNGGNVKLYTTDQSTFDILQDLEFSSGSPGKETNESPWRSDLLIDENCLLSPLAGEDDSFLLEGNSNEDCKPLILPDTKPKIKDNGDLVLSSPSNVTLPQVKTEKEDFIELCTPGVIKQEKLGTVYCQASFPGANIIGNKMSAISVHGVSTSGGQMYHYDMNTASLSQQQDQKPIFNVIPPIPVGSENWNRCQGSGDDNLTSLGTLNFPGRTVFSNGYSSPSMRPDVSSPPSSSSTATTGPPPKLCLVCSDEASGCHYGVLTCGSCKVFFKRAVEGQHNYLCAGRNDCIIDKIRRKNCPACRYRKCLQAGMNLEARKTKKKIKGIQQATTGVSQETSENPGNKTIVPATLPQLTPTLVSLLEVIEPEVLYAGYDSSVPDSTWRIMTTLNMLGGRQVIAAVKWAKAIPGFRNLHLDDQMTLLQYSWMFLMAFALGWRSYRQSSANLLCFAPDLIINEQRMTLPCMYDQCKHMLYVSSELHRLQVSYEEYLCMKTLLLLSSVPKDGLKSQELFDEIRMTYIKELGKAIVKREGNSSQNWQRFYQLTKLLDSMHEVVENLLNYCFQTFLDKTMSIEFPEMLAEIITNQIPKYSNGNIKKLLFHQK

[6] = molecular target: Glucocorticoid receptor (Homo sapiens) (UniProt P04150); assay: GR-EFC Redistribution (AID 451; calls by dose curve; further: potency means the concentration at half of the fitted maximal effect); details: CHO-K1 GR-EFC translocation, beta-gal luminescence, 2 h
Outline: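 CHO-K1 cells stably expressing nuclear-localized β-gal enzyme acceptor and GR fused C-terminally to the enzyme donor fragment; ligand-driven nuclear translocation restores β-gal by complementation. Compounds titrated up to 46 uM final, 2 h at 37 °C; luminescence read.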

[7] = molecular target: 3',5'-cyclic-AMP phosphodiesterase 4B (Homo sapiens) (UniProt Q07343); assay: qHTS Assay for Inhibitors of PDE-IV (AID 607; active means well fitted activation curve with a large enough effect in the main read-out, with a control signal flat, not every such curve was filed as active; further: % of control where 0% means no effect)
Sequence of 3',5'-cyclic-AMP phosphodiesterase 4B (Homo sapiens) (Q07343 whole entry, looked up): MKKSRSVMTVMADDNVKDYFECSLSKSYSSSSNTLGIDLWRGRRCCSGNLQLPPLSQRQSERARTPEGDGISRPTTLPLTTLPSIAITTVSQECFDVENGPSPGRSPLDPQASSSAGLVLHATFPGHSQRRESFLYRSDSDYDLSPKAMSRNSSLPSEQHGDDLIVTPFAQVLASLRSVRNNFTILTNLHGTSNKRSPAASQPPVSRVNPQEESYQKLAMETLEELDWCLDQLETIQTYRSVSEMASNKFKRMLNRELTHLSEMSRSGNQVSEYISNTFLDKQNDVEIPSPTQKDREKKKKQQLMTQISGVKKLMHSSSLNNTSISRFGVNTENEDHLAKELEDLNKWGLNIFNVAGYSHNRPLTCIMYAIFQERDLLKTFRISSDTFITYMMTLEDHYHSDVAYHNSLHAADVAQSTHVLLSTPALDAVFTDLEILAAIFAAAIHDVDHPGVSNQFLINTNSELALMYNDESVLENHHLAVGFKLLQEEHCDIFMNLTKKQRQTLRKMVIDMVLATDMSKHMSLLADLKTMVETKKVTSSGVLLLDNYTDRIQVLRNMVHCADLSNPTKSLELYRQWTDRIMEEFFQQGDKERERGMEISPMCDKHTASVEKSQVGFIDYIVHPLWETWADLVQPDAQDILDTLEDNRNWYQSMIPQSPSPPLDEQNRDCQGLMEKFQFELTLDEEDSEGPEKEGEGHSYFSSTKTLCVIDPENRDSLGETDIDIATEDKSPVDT
Outline: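 Live HEK293 cells with a modified cyclic nucleotide-gated (CNG) channel report intracellular cAMP via membrane-potential dye fluorescence (ex 535/em 590 nm). Endogenous PDE-IV was targeted. Compounds were tested at up to 22.9 uM final; RO 20-1724 100 uM served as control.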

[8] = molecular target: Cytochrome P450 3A4 (Homo sapiens) (UniProt P08684); assay: qHTS Assay for Activators of Cytochrome P450 3A4 (AID 885); further: nearly all actives have a fitted effect of over 65% in size
Sequence of Cytochrome P450 3A4 (Homo sapiens) (P08684 whole entry, looked up): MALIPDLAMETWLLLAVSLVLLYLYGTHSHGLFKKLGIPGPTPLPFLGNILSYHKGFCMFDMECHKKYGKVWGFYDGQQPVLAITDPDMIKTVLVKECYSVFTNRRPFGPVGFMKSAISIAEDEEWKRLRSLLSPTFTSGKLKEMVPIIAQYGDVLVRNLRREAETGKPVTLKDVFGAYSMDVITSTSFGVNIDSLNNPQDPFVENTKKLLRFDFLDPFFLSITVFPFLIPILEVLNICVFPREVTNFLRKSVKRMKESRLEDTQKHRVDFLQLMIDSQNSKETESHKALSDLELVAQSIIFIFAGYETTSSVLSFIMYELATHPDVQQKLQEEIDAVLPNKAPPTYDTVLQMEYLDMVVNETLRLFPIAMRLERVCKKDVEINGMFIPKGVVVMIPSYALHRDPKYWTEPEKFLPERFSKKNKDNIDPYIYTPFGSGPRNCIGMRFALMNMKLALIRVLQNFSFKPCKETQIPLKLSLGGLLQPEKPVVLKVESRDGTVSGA
Outline: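 Quantitative HTS format: compounds preincubated with 20nM human CYP3A4 and Luciferin-PPXE substrate at KM, reaction started by NADPH regeneration, stopped after 60 min, luciferase luminescence read 20 min later.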

[9] = qHTS Assay for Identification of Small Molecule Agonists for Thrombopoietin (TPO) Signaling Pathway (AID 917); further: on the % scale 0 is the no-effect control and ±100 the full control effect
Outline: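 Activators of TPO signaling were sought in murine Ba/F3 cells transfected with the human receptor, using a luciferase gene driven by the Glycoprotein IIb promoter; 24-hr compound exposure at 37 C alongside 26 pM TPO, in IL-3-free medium.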

[10] = molecular target: Muscarinic acetylcholine receptor M1 (Rattus norvegicus) (UniProt P08482); assay: qHTS Assay for Antagonists of Acetylcholine Muscarinic M1 Receptor: Kinetic Measurement of Intracellular Calcium Response (AID 943);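 further: Fluo-4 calcium signal as peak divided by basal fluorescence over 4 min; nearly all actives have a fitted effect of over 75% in size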
Sequence of Muscarinic acetylcholine receptor M1 (Rattus norvegicus) (P08482 whole entry, looked up): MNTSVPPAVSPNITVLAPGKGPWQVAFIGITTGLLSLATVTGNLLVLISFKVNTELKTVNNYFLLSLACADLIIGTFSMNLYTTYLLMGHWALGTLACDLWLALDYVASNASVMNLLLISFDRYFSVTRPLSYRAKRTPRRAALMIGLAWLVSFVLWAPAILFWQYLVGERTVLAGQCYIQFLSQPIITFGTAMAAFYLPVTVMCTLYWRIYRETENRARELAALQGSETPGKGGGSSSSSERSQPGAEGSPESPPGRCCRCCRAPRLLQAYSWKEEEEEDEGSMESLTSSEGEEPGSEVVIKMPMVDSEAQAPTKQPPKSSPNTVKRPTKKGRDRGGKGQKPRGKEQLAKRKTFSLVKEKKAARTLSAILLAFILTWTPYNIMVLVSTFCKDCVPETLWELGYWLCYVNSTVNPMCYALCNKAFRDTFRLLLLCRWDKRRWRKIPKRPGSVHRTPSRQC
Outline: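 CHO cells stably expressing rat M1 were loaded with no-wash Fluo-4 dye for 1 h at 37C, pre-incubated 10 min with compound, then challenged with EC80 carbachol (100 nM final); kinetic calcium read 4 min, peak/basal ratio.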

[11] = molecular target: Muscarinic acetylcholine receptor M1 (Rattus norvegicus) (UniProt P08482); assay: qHTS Assay for Antagonists of Acetylcholine Muscarinic M1 Receptor: Measurement of IP-One Response (AID 944); further: nearly all actives have a fitted effect of over 75% in size
Outline: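 CHO cells expressing rat M1 receptor, recovered overnight, were pre-incubated 10 min with compound, then stimulated 30 min with carbachol at EC80 (200 nM) in LiCl-containing buffer, pH 7.4. IP1 accumulation was read by HTRF (620/665 nm).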

[12] = molecular target: Pyruvate kinase PKM (Homo sapiens) (UniProt P14618); assay: qHTS Assay for Activators of Human Muscle Pyruvate Kinase (AID 954; active means well fitted curve in the direction sought with a large enough effect, not every such curve was filed as active;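 further: 0% = uninhibited enzyme and -100% = no enzyme or full thiadiazolimine inhibition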)
Sequence of Pyruvate kinase PKM (Homo sapiens) (P14618 whole entry, looked up): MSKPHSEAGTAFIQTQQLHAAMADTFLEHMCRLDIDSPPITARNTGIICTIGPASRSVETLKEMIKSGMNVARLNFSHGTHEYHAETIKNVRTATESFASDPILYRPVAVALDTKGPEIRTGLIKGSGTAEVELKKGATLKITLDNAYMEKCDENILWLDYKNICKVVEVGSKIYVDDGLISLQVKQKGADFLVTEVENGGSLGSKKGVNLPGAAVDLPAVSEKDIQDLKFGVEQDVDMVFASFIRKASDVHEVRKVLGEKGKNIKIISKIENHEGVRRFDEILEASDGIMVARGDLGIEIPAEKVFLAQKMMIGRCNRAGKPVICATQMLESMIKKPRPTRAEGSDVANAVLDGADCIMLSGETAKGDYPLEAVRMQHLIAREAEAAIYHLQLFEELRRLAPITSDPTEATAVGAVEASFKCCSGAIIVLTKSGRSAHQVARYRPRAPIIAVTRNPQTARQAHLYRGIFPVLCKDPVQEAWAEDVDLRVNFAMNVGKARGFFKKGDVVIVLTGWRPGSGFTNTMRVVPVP
Outline: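 Enzyme was run at intermediate activity so both inhibitors and activators could be detected. ATP formed from ADP and PEP by 0.1 nM human PKM2 during a 1 h room-temperature incubation was quantified by coupled luciferase luminescence.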

[13] = molecular target: Alpha-galactosidase A (Homo sapiens) (UniProt P06280); assay: Counterscreen for Glucocerebrosidase Inhibitors: qHTS Assay for Human alpha-Galactosidase at pH 4.5 (AID 992); further: 0% is about no effect
Sequence of Alpha-galactosidase A (Homo sapiens) (P06280 whole entry, looked up): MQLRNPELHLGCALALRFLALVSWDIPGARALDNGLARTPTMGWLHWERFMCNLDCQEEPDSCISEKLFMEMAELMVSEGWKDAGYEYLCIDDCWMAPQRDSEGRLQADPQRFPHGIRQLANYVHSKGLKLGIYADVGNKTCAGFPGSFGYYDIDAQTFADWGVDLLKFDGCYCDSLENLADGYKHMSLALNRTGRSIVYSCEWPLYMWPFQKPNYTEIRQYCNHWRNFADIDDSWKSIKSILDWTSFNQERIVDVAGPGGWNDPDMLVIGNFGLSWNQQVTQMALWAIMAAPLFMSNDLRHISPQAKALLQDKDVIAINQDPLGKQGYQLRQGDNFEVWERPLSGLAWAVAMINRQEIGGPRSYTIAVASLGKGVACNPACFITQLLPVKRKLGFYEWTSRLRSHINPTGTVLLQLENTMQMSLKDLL
Outline: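 Read-out is 4-methylumbelliferone fluorescence (365 nm excitation, 440 nm emission) after a pH 10 NaOH/glycine stop. Reactions held 2 nM enzyme and 80 uM substrate at pH 4.5 for 20 min at room temperature.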

[14] = molecular target: alpha-glucosidase (Oryza sativa, rice) (UniProt Q653V4); assay: Counterscreen for Glucocerebrosidase Inhibitors: qHTS Assay for Rice alpha-Glucosidase at pH 5.0 (AID 997);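 further: 0% = full activity with enzyme and -100% = basal without enzyme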
Outline: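 Rice alpha-glucosidase (4 nM final) with 400 uM 4-methylumbelliferyl-alpha-D-glucopyranoside in citrate buffer pH 5.0, 20 min at room temperature, stopped at pH 10; fluorescence 365/440 nm, compounds 0.7 nM–77 uM, AC50 from Hill fits.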

[15] = molecular target: Mitogen-activated protein kinase 10 (Mus musculus) (UniProt Q61831); assay: JNK3 AlphaScreen Assay (AID 530; active means well fitted curve in either direction with a large enough effect, not every such curve was filed as active)
Outline: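 JNK3 came from HepG2 lysates pre-activated with IL-1beta and TNF-alpha and phosphorylated biotinylated GST-cJun (1-79) at 10 uM ATP, pH 7.6, room temperature. Compounds were titrated. AlphaScreen signal used anti-phospho-cJun (Ser73) antibody.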

[16] = molecular target: Guanine nucleotide-binding protein G(i) subunit alpha-1 (Homo sapiens) (UniProt P63096); assay: qHTS Assay for Inhibitors of RGS12 GoLoco Motif Activity (Green Fluorophore) (AID 879);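 further: 0% = labeled peptide with Gαi1 and full inhibition = labeled peptide alone without protein; negative values mean loss of peptide binding seen as reduced polarization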
Sequence of Guanine nucleotide-binding protein G(i) subunit alpha-1 (Homo sapiens) (P63096 whole entry, looked up): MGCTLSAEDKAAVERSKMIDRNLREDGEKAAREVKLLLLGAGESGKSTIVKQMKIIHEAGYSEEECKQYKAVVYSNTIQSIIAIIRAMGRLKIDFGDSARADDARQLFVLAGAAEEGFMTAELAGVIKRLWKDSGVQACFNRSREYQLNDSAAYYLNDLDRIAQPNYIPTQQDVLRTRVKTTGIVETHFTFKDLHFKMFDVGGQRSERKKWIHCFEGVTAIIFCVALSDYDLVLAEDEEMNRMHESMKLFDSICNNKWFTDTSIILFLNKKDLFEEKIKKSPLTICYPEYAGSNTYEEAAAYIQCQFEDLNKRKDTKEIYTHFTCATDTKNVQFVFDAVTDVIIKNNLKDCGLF
Outline: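 Fluorescence polarization assay: 50 nM Gαi1 with 10 nM FITC-labeled RGS12 GoLoco peptide in 10 mM Tris pH 7.5, 150 mM NaCl, 0.1 mM GDP, 0.05% NP40, 10 min at room temperature with compound.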

[17] = molecular target: Pyruvate kinase (Leishmania mexicana) (UniProt Q27686); assay: qHTS Validation Assay for Inhibitors of Leishmania Mexicana Pyruvate Kinase (AID 945);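 further: 0% = DMSO only neutral control wells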
Sequence of Pyruvate kinase (Leishmania mexicana) (Q27686 2-499 E452W): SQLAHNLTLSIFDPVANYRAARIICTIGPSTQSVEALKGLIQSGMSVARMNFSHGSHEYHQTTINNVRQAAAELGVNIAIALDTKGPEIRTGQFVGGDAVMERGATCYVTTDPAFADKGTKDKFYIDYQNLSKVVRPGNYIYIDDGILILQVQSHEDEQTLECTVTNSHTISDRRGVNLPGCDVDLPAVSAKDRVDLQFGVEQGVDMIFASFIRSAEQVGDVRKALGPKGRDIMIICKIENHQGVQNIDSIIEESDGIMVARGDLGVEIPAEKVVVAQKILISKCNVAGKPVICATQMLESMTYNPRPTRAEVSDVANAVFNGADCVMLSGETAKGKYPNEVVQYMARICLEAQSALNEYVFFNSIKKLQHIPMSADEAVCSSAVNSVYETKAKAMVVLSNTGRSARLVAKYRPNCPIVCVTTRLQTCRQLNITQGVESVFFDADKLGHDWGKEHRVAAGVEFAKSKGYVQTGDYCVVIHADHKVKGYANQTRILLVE
Outline: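 Mutant LmPYK (E451W), 0.2 nM, plus 0.5 mM PEP and 0.1 mM ADP in 50 mM imidazole pH 7.2 containing 0.01% Tween 20 and 0.05% BSA. Incubated 1 h at room temperature; luminescence via PKLight, normalized to DMSO.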

[18] = molecular target: Cytochrome P450 2C9 (Homo sapiens) (UniProt P11712); assay: qHTS Assay for Inhibitors and Substrates of Cytochrome P450 2C9 (AID 883); further: on the % scale 0 is the no-effect control and ±100 the full control effect; nearly all actives have a fitted effect of over 60% in size
Outline: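 A luminogenic readout tracked human CYP2C9 (10nM) converting deoxyluciferin (100uM, at KM) in 25mM KPO4 during 60 min at 37C with regenerated NADPH. Values normalized to 57uM sulphaphenazole as complete inhibition.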

[19] = molecular target: Cytochrome P450 2D6 (Homo sapiens) (UniProt P10635); assay: qHTS Assay for Inhibitors and Substrates of Cytochrome P450 2D6 (AID 891);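 further: luciferin methyl ether substrate demethylated by CYP2D6 with NADPH regeneration; on the % scale 0 is the no-effect control and ±100 the full control effect; nearly all actives have a fitted effect of over 60% in size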
Outline: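 Human CYP2D6 (5 nM) with 30 uM Luciferin-ME EGE (at Km) in 100 mM KPO4, compound preincubated 10 min, then NADPH regeneration system for 60 min at room temperature. Luciferin read by luminescence; normalized to 1.43 uM quinidine.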

[20] = molecular target: Cytochrome P450 2C19 (Homo sapiens) (UniProt P33261); assay: qHTS Assay for Inhibitors and Substrates of Cytochrome P450 2C19 (AID 899); further: on the % scale 0 is the no-effect control and ±100 the full control effect; nearly all actives have a fitted effect of over 60% in size
Outline: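 NADPH-dependent conversion of Luciferin-H EGE (10uM, at KM) by 5nM enzyme in 50mM KPO4, 60 min at 37C following 10 min compound preincubation. Stopped with luciferin detection buffer; luminescence read after 20 min.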

O=c1ccn([C@@H]2O[C@@H](COP(=O)(O)OP(=O)(O)O)[C@H](O)[C@@H]2O)c(=O)[nH]1
inactive: activity change, negative = inhibition [1] 4.38% [at 38 µM] | Potency [2] | activity change, negative = inhibition [3] -1.51% [at 38 µM] | activity, negative = inhibition [4] 11.6% [at 38 µM] | Potency [5] > 46 µM | Potency [6] > 46 µM | Potency [7] | Potency [8] | outcome [9] | Potency [10] | Potency [11] | outcome [12] | outcome [13] | Potency [14]

OC[C@@H]1O[C@@H](n2cnc3c(N[C@@H]4C[C@@H]5CC[C@H]4C5)ncnc32)[C@@H](O)[C@H]1O
inactive: activity change, negative = inhibition [1] -1.94% [at 38 µM] | Potency [2] | activity change, negative = inhibition [3] 8.03% [at 38 µM] | activity, negative = inhibition [4] 24.8% [at 38 µM] | Potency [5] > 46 µM | Potency [6] > 46 µM | Potency [7] | outcome [9] | Potency [10] | Potency [11] | outcome [12] | outcome [13] | Potency [14]

O=C(Nc1ccccc1)N1CCC2(CC1)CCN(C(=O)c1ccco1)CC2
active: Potency [2] 10 µM
inactive: activity change, negative = inhibition [1] -11.7% | activity change, negative = inhibition [3] -5.38% | activity, negative = inhibition [4] 15.9% | Potency [6] > 46 µM | Potency [15] | Potency [7]

CC(C)(C)c1onc(OCP(=O)(O)O)c1C[C@@H](N)C(=O)O
inactive: activity change, negative = inhibition [1] -0.711% [at 38 µM] | Potency [2] | activity change, negative = inhibition [3] 8.86% [at 38 µM] | activity, negative = inhibition [4] -10.4% [at 38 µM] | Potency [5] > 46 µM | Potency [6] > 46 µM | Potency [7] | outcome [16] | outcome [9] | Potency [10] | Potency [11] | outcome [17] | outcome [12] | outcome [13] | Potency [14]

C[C@@H]1C[C@@H]2[C@H]3CCC4=CC(=O)C=C[C@]4(C)[C@]3(Cl)[C@@H](O)C[C@@]2(C)[C@@]1(O)C(=O)CO
inactive: activity change, negative = inhibition [1] 12.5% [at 38 µM] | Potency [2] | activity change, negative = inhibition [3] 6.53% [at 38 µM] | activity, negative = inhibition [4] 3.18% [at 38 µM] | Potency [15] | Potency [7] | outcome [16] | outcome [9] | outcome [12] | outcome [13] | Potency [14]

COc1cc([C@H](O)CO)ccc1O
inactive: activity change, negative = inhibition [1] -0.627% [at 38 µM] | Potency [2] | activity change, negative = inhibition [3] 2.95% [at 38 µM] | activity, negative = inhibition [4] 17.1% [at 38 µM] | Potency [5] > 46 µM | Potency [6] > 46 µM | Potency [7] | Potency [8] | outcome [9] | Potency [10] | Potency [11] | outcome [17] | outcome [12] | outcome [13] | Potency [14]

NC(N)=NCCSSCCN=C(N)N
inactive: activity change, negative = inhibition [1] -8.04% [at 38 µM] | Potency [2] | activity change, negative = inhibition [3] -8.54% [at 38 µM] | activity, negative = inhibition [4] -24.3% [at 38 µM] | Potency [5] > 46 µM | Potency [6] > 46 µM | Potency [7] | Potency [18] | Potency [19] | Potency [20]

CSc1nc(N)c2ncn([C@@H]3O[C@@H](COP(=O)(O)OP(=O)(O)O)[C@@H](O)[C@H]3O)c2n1
inactive: activity change, negative = inhibition [1] 22.9% [at 38 µM] | Potency [2] | activity change, negative = inhibition [3] 6.32% [at 38 µM] | activity, negative = inhibition [4] 5.34% [at 38 µM] | Potency [5] > 46 µM | Potency [6] > 46 µM | Potency [7] | outcome [9] | Potency [11] | outcome [17] | outcome [12] | outcome [13] | Potency [14]

CN1CCc2c(cc(O)c(O)c2Cl)[C@H](c2cccc(Cl)c2)C1
inactive: activity change, negative = inhibition [1] 26% [at 38 µM] | Potency [2] | activity change, negative = inhibition [3] -25.3% [at 38 µM] | activity, negative = inhibition [4] -20% [at 38 µM] | Potency [5] > 46 µM | Potency [15] | Potency [7] | outcome [17] | outcome [12] | outcome [13] | Potency [14]

CO/N=C(\C(=O)N[C@@H]1C(=O)N2C(C(=O)[O-])=C(C[N+]3(C)CCCC3)CS[C@@H]12)c1csc(N)n1
inactive: activity change, negative = inhibition [1] 2.79% [at 17.2 µM] | Potency [2] | activity change, negative = inhibition [3] -16.9% [at 17.2 µM] | activity, negative = inhibition [4] 11.5% [at 17.2 µM] | Potency [15] | Potency [7]

O=C(O)[C@@H](O)Cc1ccccn1
inactive: activity change, negative = inhibition [1] 4.97% | Potency [2] | activity change, negative = inhibition [3] 2.96% | activity, negative = inhibition [4] 4.36% | Potency [5] > 46 µM | Potency [15] | Potency [7]
